# Measurements: PubChem BioAssay (NCATS)
# Inconclusive results are not listed. A number with no mark means an inactive call. Calls of active or inactive are those of the source. Calls come from the whole dose curve; as a rule, active = well fitted inhibition curve with a large enough effect; inconclusive = small, poorly fitted or top-dose-only effect; inactive = flat fitted curve, though single readings scatter. Non-standard residues stand in square brackets, D forms with d. Residues, ends and D or L forms follow the SMILES beside them.
# Test: BET inhibitor-based combinations targeting novel dependencies in MECOM-rearranged (r) AML: AML-194 cell line (AID 2202237; note: nearly all actives have a fitted effect of over 40% in size;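 for viability (% of control): plate controls were vehicle wells for no effect and wells without cells for full effect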)
# Conditions: AML-194 (MECOM-r AML) viability, CellTiter-Glo, 48 h; series mostly up to 46 µM; viability (% of control): at the top concentration
# In short: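 Cells were plated at 500 per well and exposed to an 11-point dose series of each drug for 48 hr. Viability was measured by CellTiter-Glo luminescence, normalized to DMSO and empty-well controls, and summarized as AUC and per-cell-line Z-AUC.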
# Potency is the fitted concentration of half-maximal effect.
Structure (SMILES),Potency,viability (% of control)
COC1CCC(N2C(=O)CNc3ncc(-c4ccc(C(C)(C)O)nc4)nc32)CC1 (stereo not given),1660 nM (active),–
C[C@H]1O[C@H](O[C@H]2[C@H](O)[C@@H](O)[C@@H](O[C@H]3[C@H](O)[C@@H](O)C(O)O[C@@H]3CO)O[C@@H]2CO)[C@H](O)[C@@H](O)[C@@H]1N[C@H]1C=C(CO)[C@@H](O)[C@H](O)[C@H]1O (stereo not given in full),–,103%
CC(C)C[C@@H]1NC(=O)[C@@H](C(C)C)NC(=O)[C@@H]2CCCN2C(=O)[C@@H](CC(=O)O)NC(=O)[C@@H](Cc2c[nH]c3ccccc23)NC1=O (cyclo(L[dW][dD]P[dV])),–,111%
Cc1cnc(NC(=O)c2cc(Oc3cnc(C(=O)N(C)C)nc3)c3cc(C)oc3c2)cn1,–,113%
CC(C)(CO)n1cc(C(=O)c2cncc(NC(=O)Cc3ccc(Cl)cn3)c2)c2cnc(N)nc21,83.3 nM (active),–
CN1CCC(c2c(O)cc(O)c3c(=O)cc(-c4ccccc4Cl)oc23)C1CO (stereo not given),1050 nM (active),–
CCCCCCCOc1ccc(CCC(N)(CO)CO)cc1C(F)(F)F,14800 nM (active),–
O=C(O)CNC(=O)c1nc(Cl)c2ccccc2c1O,–,110%
COc1cccc2c1C(=O)c1c(O)c3c(c(O)c1C2=O)C[C@@](O)(/C(CO)=N/NC(=O)CCCCCN1C(=O)C=CC1=O)C[C@@H]3O[C@H]1C[C@H](N)[C@H](O)[C@H](C)O1,934 nM (active),–
Cc1ccc(-n2[nH]c(C)c(N=Nc3cccc(-c4cccc(C(=O)O)c4)c3O)c2=O)cc1C,–,102%
C[C@]12CC[C@H](O)CC1=CC[C@@H]1[C@@H]2CC[C@]2(C)C(c3cccnc3)=CC[C@@H]12,–,97.5% [at 15.6 µM]
CCOCOC[C@H](C[C@H](C)C(=O)NO)NC(=O)c1ccc(Oc2ccccc2)cc1,–,88.1%
COc1cc(/C=C/C(=O)CC(=O)/C=C/c2ccc(O)c(OC)c2)ccc1O,18600 nM (active),–
COc1ccc(N2C(=O)N(c3c(C)cccc3Cl)Cc3cnc(Nc4ccc(C5CCN(C)CC5)cc4OC)nc32)nc1,18600 nM (active),–
COc1cc(Nc2cnc(C#N)c(O[C@H](C)CN(C)C)n2)ncc1-c1cnn(C)c1,1480 nM (active),–
CNC1CCCN(c2c(F)cc3c(=O)c(C(=O)O)cn(C4CC4)c3c2OC)C1 (stereo not given),–,116%
CN(C)C(=O)COC(=O)Cc1ccc(OC(=O)c2ccc(N=C(N)N)cc2)cc1,–,120%
OC1CCC([C@H](O)C[C@H]2c3c(F)cccc3-c3cncn32)CC1 (stereo not given in full),–,115%
CC[C@@]1(O)C(=O)OCc2c1cc1n(c2=O)Cc2c-1nc1ccccc1c2CCNC(C)C,13.2 nM (active),–
C/C(=N\NC(=S)N1CCC1)c1ccccn1,41.7 nM (active),–
O=C(O)CCNc1cc(N2CCc3ccccc3CC2)nc(-c2cccnc2)n1,–,106%
C[C@@H](OC[C@@]1(c2ccccc2)CC[C@]2(CCC(=O)N2)CN1)c1cc(C(F)(F)F)cc(C(F)(F)F)c1,26300 nM (active),–
CC(=O)c1cc2c(o1)C(=O)c1ccccc1C2=O,2350 nM (active),–
COc1cc(N2CCN(C)CC2)ccc1Nc1ncc2c(n1)N(C)c1ccccc1C(=O)N2C,20900 nM (active),–
COc1cc([C@@H]2c3cc4c(cc3[C@@H](O[C@@H]3O[C@@H]5CO[C@@H](c6cccs6)O[C@H]5[C@H](O)[C@H]3O)[C@H]3COC(=O)[C@H]23)OCO4)cc(OC)c1O,372 nM (active),–
CO[C@H]1/C=C\C=C(\C)C(=O)NC2=CC(=O)C(NCCN(C)C)=C(C[C@@H](C)C[C@H](OC)[C@H](O)[C@@H](C)/C=C(/C)[C@@H]1OC(N)=O)C2=O,662 nM (active),–
CC(C)(S)[C@@H](N)C(=O)O,–,114% [at 5.12 µM]
Cc1nc2ccc(CN(C)c3ccc(C(=O)N[C@@H](CCC(=O)O)C(=O)O)s3)cc2c(=O)[nH]1,332 nM (active),–
CCCc1nc(C)c2c(=O)[nH]c(-c3cc(S(=O)(=O)N4CCN(CC)CC4)ccc3OCC)nn12,–,106%
CC1(C)O[C@@H]2C[C@H]3[C@@H]4C[C@H](F)C5=CC(=O)C=C[C@]5(C)[C@H]4[C@@H](O)C[C@]3(C)[C@]2(C(=O)CO)O1,–,74.9%
